This is part of a sample that, as a whole, favours compounds with a hit. Of some 83,000 tested, about 20% had one in any assay.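 The test compound was applied at a single concentration to cells in 96-well plates for 48 hours, and percent growth was recorded.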 Active and inactive are the calls of the source.

This assay has as its system U251 CNS. Nature of the assay: NCI-60 one-dose screen, 48 h (100 = growth as untreated, 0 = no growth, -100 = all killed). The following applies: 10 µM unless noted. As to the method:
Growth inhibition of the U251 human tumor cell line is measured as a screen for anti-cancer activity. Cells are grown in 96 well plates and exposed to the test compound for 48 hours. Compounds are tested at a single concentration, which is 10^-5 M for most compounds. The reported endpoint is percent growth (GI% or GIPRCNT), where numbers from 0 - 100% represent growth inhibition, and numbers from -100% - 0 represent cell death. For example, a value of 40 represents 60% growth inhibition. A value of 0 means no net growth occurred over the course of the experiment. A value of -40 indicates 40% of cells at the beginning of the experiment died by the end of the experiment. A value of -100 means all cells are dead at the end of the experiment.
NCI-60 Human Tumor Cell Lines Screen was performed using the standard one-dose NCI protocol, which is described in more detail at https://dtp.cancer.gov/discovery_development/nci-60/default.htm.
Compounds with GIPRCNT values below 10 were considered active. Activity score was based on GIPRCNT using the following formula: […]
Score is 0 for GIPRCNT values of 100 or above, 50 for GIPRCNT values of 0, and 100 for GIPRCNT values of -100.
Consider `O=C1CNc2cc(Cl)ccc2N1`, for which the growth is 101% (inactive).

On to `Fc1ccccc1C1c2ccccc2-c2nccn21` (stereo not given), for which the growth is 98.8% (inactive).

Regarding `CC(C)Sc1nc(Cl)c(C#N)c(-c2ccc(F)cc2)n1`, the growth is 92.9% (inactive).

In the case of `COC(=O)[C@H](Cc1cn(C)cn1)NC(=O)[C@H](C)NC(=O)Nc1cc(C(F)(F)F)cc(C(F)(F)F)c1`, the growth is -93.8% [100 µM] (active).

With `CCSc1nc(-c2ccco2)n2nc(-c3ccco3)cc2n1`, the growth was 96.8% (inactive).

Turning to `COc1ccc(C2=NN(C(N)=S)C(c3ccc4c(c3)OCO4)C2)cc1` (stereo not given), the growth was 21.6% (inactive).

`C=CCN(/C=C/CN(CC=C)CC=C)CC=C`: the growth is 97.3% (inactive).

On to `Cc1cc(C)nc(NS(=O)(=O)c2ccc(Nc3nc4nc(SCc5ccccc5)nc(-c5ccc(O)cc5)c4c(=O)[nH]3)cc2)n1`, for which the growth was 94.6% (inactive).

As to `CC1CN(/N=C/c2ccc([N+](=O)[O-])o2)C(=N)O1` (stereo not given), the growth is 101% (inactive).

On to `N#Cc1c(NC(=O)c2ccco2)[n+]([O-])c2ccccc2[n+]1[O-]`, for which the growth was 106% (inactive).

Turning to `Oc1c(Cl)cc(Cl)c(Cl)c1Cc1c(O)c(Cl)cc(Cl)c1Cl`, the growth is 15% (inactive).

For the molecule `CCN1CC2=C(Nc3nc(SC)[nH]c(=O)c3C2c2cc(OC)c(OC)c(OC)c2)/C(=C/c2cc(OC)c(OC)c(OC)c2)C1` (stereo not given), the growth is 83.8% (inactive).

Regarding `COc1ccc(NC(=O)c2ccc(-c3ccccc3)cc2)c(C(N)=O)c1`, the growth is 98.4% (inactive).

Consider `COc1cc(/C=N/OC(=O)Nc2ccccc2)cc(OC)c1OC`, for which the growth is 107% (inactive).

Take `C(=C1c2ccccc2-c2ccccc21)c1ccccn1`: the growth was 50.4% (inactive).

Turning to `COc1cnc2c(c1)C(=O)c1c-2n(CCCNC2=NCCS2)c(=O)c2cc(F)ccc12`, the growth was 12.1% (inactive).

For the molecule `CC1Cc2ccccc2N1C(=O)c1ccc(C(=O)c2ccccc2)cc1` (stereo not given), the growth is 63.5% (inactive).

On to `O=C(C(=O)N1CCOCC1)c1cn(CCCn2cc(C(=O)C(=O)N3CCOCC3)c3ccccc32)c2ccccc12`, for which the growth is 102% (inactive).

Consider `OC(c1ccccc1)C(NCc1ccccc1)c1ccccc1` (stereo not given), for which the growth is 102% (inactive).

Consider `Cc1ccc2nc3c(n2c1)C(=O)C(=O)c1ccccc1-3`, for which the growth is -86% (active).

Turning to `O=C(Nc1cccc(Cl)c1)Nc1cccc(Cl)c1`, the growth is 63.5% (inactive).

Turning to `O=C(O)C1CCN(S(=O)(=O)c2ccc(-c3ccccc3)cc2)CC1`, the growth is 104% (inactive).

As for `COc1ccc2c3c(ccc2c1)C(=O)/C(=C\O)CC3`, the growth is 82.6% (inactive).

On to `N#Cc1c(-c2ccccc2)cc(-c2ccccc2)n(CCC(=O)O)c1=O`, for which the growth is 38.2% (inactive).

Take `Nc1ccc(N=Nc2ccccc2)cc1[N+](=O)[O-]`: the growth was 86.7% (inactive).

Turning to `O=C1c2cccc3c([N+](=O)[O-])ccc(c23)C(=O)N1CCCCl`, the growth is -97.4% [100 µM] (active).

In the case of `O=C(COc1cccc(/C=C2\Cc3ccccc3C2=O)c1)c1ccc(Cl)cc1`, the growth is 125% (inactive).

Take `CCCCN=C(N)c1ccc(OCCSCCOc2ccc(C(N)=NCCCC)cc2)cc1`: the growth was 34.5% (inactive).

Take `COc1ccc2c(=O)c(OC)c(-c3cc(OC)c(OC)c(OC)c3)oc2c1`: the growth was 96.1% (inactive).

On to `Nc1nc(Nc2ccccc2SSc2ccccc2Nc2nc(N)nc(-c3ccc(I)cc3)n2)nc(-c2ccc(I)cc2)n1`, for which the growth is 34.5% (inactive).

With `Nc1nc2c(c(=O)[nH]1)C1(C(=O)Nc3ccccc31)c1c(nc(N)[nH]c1=O)N2`, the growth was 107% (inactive).

For `C/C(=C\CCc1ccoc1)CC/C=C(\C)CCCN1CCSCC1`, the growth was 76.7% (inactive).

On to `O=C(COc1cccc(/C=C2\Oc3ccc4ccccc4c3C2=O)c1)c1ccc(Cl)cc1`, for which the growth is 61.5% (inactive).

In the case of `[N-]=[N+]=NCc1cccc(/C(O)=C/C(=O)C(=O)O)c1`, the growth was 103% (inactive).

For `Clc1ccc(C2c3ccccc3-c3nccn32)c(Cl)c1` (stereo not given), the growth is 86.3% (inactive).

Consider `COc1cc(-c2nnc(-c3nc(-c4cc(OC)c(OC)c(OC)c4)n4ccccc34)o2)ccc1N`, for which the growth is 64.2% (inactive).

In the case of `CC(C)CC1NC(=O)C(CCCN)NC(=O)C(C(C)C)NC(=O)C2CCCN2C(=O)C(Cc2ccccc2)NC(=O)C(CC(C)C)NC(=O)C(CCCN)NC(=O)C(C(C)C)NC(=O)C2CCCN2C(=O)C(Cc2ccccc2)NC1=O` (stereo not given), the growth was -94.4% (active).

`CCCCCCCCN(CCO)CCCCCCCC`: the growth is 102% (inactive).

Regarding `Nc1nc(SCc2cccnc2)c2ncn(C3OC(CO)C(O)C3O)c2n1` (stereo not given), the growth is 98.3% (inactive).

Take `CC1CN(C2CCCCC2)C(=O)NC1=O` (stereo not given): the growth was 110% (inactive).

These data come from PubChem BioAssay (NCI).
